# Data published in article PMC5540273 (PLoS ONE, 2017).
# Test system: FLT4
# Settings: concentration: 1 μM, replicates: in singlicate; n = 1
# 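Further: KINOMEscan kinase panel screen.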
row,SMILES,%Inh [%]
1,Cn1cc(-c2[nH]c3cc(NC(=O)[C@H](N)C4CCCCC4)cc4c3c2C=NNC4=O)cn1,99.5
2,O=C(Nc1ccccc1F)NC1CCN(c2ccnc(Nc3ccc(F)cc3)n2)CC1 [GSK1379800],0
3,Cc1ccc(F)c(C(=O)Nc2cccc(-c3nn4ccccc4c3-c3ccnc(Nc4cccc(F)c4)n3)c2)c1F [GSK361061],82
4,O=C(O)C(F)(F)F.O=C(O)C(F)(F)F.O=c1[nH]ccc2nc(N[C@@H]3CCCNC3)nc(Nc3ccc(S(=O)(=O)N4CCOCC4)cc3)c12 [GSK2177277],98.7
5,CN1CCN(CCCNc2nccc(-c3c(-c4ccc(F)cc4)nn4cc(C(F)(F)F)ccc34)n2)CC1 [GW621581],16
6,CSc1cccc2c(-c3ccncn3)c(-c3ccc(F)cc3)nn12 [GW514786],0
7,O=C(Nc1cccc(-c2nn3ccccc3c2-c2ccnc(Nc3cccc(C(F)(F)F)c3)n2)c1)c1c(F)cccc1F [GSK292658],36
8,COc1ccc(Nc2nccc(N3CCC(NC(=O)Nc4cccc(OC)c4)C3)n2)cc1 (stereo not shown) [GSK1379742],0
9,Cc1cccc(NC(=O)Nc2ccc(Oc3ncnc4ccn(C)c34)cc2)c1,73
10,O=C(NC1CCN(c2ccnc(Nc3ccc(F)cc3)n2)C1)c1cc2ccccc2s1 (stereo not shown) [GSK1379716],3
11,O=c1[nH]cc(-c2ccc(N3CCOCC3)cc2)c2sc(-c3cn[nH]c3)cc12 [GSK2276055],0
12,Nc1ncc(-c2cccnc2)c2scc(-c3ccc4c(c3)CCN4C(=O)Cc3ccccc3)c12 [GSK683281],35
13,O=C(Nc1cccc(Oc2ccc3nc(NC(=O)C4CC4)cn3n2)c1)c1ccccc1C(F)(F)F,99.9
14,Cl.Cl.NCC(NCc1ccc(-c2ccnc3[nH]ccc23)s1)c1ccccc1 (stereo not shown) [GSK1321565],5
15,COc1ccc(CNC(=O)NC2CCN(c3ccnc(Nc4ccc(F)cc4)n3)CC2)cc1 [GSK1379788],0
16,CCn1c(-c2nonc2N)nc2c(C#CC(C)(C)O)nc(OC[C@H](N)c3ccccc3)cc21 [GSK943949],20
17,CN(c1ccc(NC(=O)Nc2cc(C(F)(F)F)ccc2F)cc1)c1ccnc(Nc2ccc(S(N)(=O)=O)cc2)n1 [GW809893],99.8
18,O=C(Nc1n[nH]c2nc(-c3ccc(O)cc3)ccc12)C1CC1 [SB-710363],0
19,O=C(Nc1cccc(-c2nn3ccccc3c2-c2ccnc(Nc3cccc(F)c3)n2)c1)c1c(F)ccc(F)c1Cl [GSK357952],38

row,SMILES,%Inh [%]
1,Nc1ncnc2c1nc(-c1ccccc1)n2-c1ccccc1 [SKF-97293],0
2,Cc1cccc(Nc2nc(N[C@H]3CCNC3)ncc2C(N)=O)c1.Cl [GSK2197149],9
3,COc1cccc(C2=C(Nc3ccc(Cl)c(C(=O)O)c3)C(=O)NC2=O)c1 [SB-390769],47
4,COc1cc(Nc2nccc(-c3c(-c4cccc(NC(=O)c5c(F)cccc5F)c4)nn4ccccc34)n2)cc(OC)c1OC [GSK323521],20
5,CC(=O)Nc1nc2cnc(Nc3cc(NC(=O)c4cccc(C5(C#N)CC5)c4Cl)ccc3C)nc2s1,60
6,c1ccc(Oc2ccc(Nc3ccnc4cc(-c5ccc(CNCCN6CCOCC6)o5)ccc34)cc2)nc1 [GW567145],0
7,CNC(=O)c1ccccc1Nc1nc(Nc2ccc(N3CCOCC3)cc2)ncc1Cl.Cl [GSK1576028],99.9
8,Cl.Cl.NCC(NC(=O)c1cc(-c2ccccc2)c(-c2ccnc3[nH]ccc23)s1)c1ccccc1 (stereo not shown) [GSK1321561],2
9,Fc1ccc(-c2ncn(C3CCNCC3)c2-c2ccnc(Oc3ccc(-c4ccccc4)cc3)n2)cc1 [SB-245391],5
10,Cn1cc(-c2ccc3c(c2)CCN3C(=O)Cc2cccc(F)c2)c2c(N)ncnc21 [GSK2603358],6
11,COc1cc(Nc2nccc(N3CCC(NC(=O)c4cc5ccccc5s4)C3)n2)cc(OC)c1OC (stereo not shown) [GSK1379760],26
12,CC(=O)N1CCN(c2ccc(Nc3nccc(-c4sc(C(C)C)nc4-c4cccc(NS(=O)(=O)c5cccc(Cl)c5)c4)n3)cn2)CC1 [GSK1660437],82
13,COc1cc(Nc2ncc3c(C)nc(-c4cc5ccccc5[nH]4)n3n2)cc(OC)c1OC [GW869516],1
14,CN1CCN(Cc2cccc(-c3ccc4c(Nc5ccc(Oc6ccccc6)cc5)ccnc4c3)c2)CC1 [GW578342],43
15,Nc1ncc(-c2ccc3nccc(-c4ccncc4)c3c2)cc1S(=O)(=O)N1CCOCC1 [GSK1627798],0
16,CN(C)S(=O)(=O)c1cc(-c2ccc3nccc(-c4cccc(S(N)(=O)=O)c4)c3c2)cnc1N [GSK1669921],1
17,CCn1c(-c2nonc2N)nc2c(C#CC(C)(C)O)ncc(OCCCCN)c21.O=C(O)C(F)(F)F.O=C(O)C(F)(F)F [GSK507274],15
18,Cc1ccc(C)c(NC(=O)NC2CCN(c3ccnc(Nc4ccc(F)cc4)n3)C2)c1 (stereo not shown) [GSK1379720],0
